Assays:
Test in all cases: log2 ratio of Biotin-Ahx-Ub-VS probe labelling (fragment/DMSO); higher = less target engagement (more negative = stronger competition), active = hit call of the paper (q ≤ 0.05, log2 ratio ≤ -1)
Conditions in all cases: compound concentration: 200 uM; treatment time: 3 h
[1] = target: USP34 (UniProt Q70CQ2)
Outline: (§1)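 In triplicate, 495 µg of HEK293T lysate per sample was incubated with fragment at 200 µM or vehicle for 3 h. Biotin-Ahx-Ub-VS was then added to 0.5 µM final for 1 h, and labelled DUBs were captured with NeutrAvidin, digested with LysC and trypsin, and measured by diaPASEF LC-MS/MS. Data are average log2 fragment/vehicle ratios by unpaired t-test from global-median-normalised Spectronaut label-free quantities, restricted to proteins with ≥2 unique peptides.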

[2] = target: T1, USP36 (UniProt Q9P275)
T1 sequence (whole entry): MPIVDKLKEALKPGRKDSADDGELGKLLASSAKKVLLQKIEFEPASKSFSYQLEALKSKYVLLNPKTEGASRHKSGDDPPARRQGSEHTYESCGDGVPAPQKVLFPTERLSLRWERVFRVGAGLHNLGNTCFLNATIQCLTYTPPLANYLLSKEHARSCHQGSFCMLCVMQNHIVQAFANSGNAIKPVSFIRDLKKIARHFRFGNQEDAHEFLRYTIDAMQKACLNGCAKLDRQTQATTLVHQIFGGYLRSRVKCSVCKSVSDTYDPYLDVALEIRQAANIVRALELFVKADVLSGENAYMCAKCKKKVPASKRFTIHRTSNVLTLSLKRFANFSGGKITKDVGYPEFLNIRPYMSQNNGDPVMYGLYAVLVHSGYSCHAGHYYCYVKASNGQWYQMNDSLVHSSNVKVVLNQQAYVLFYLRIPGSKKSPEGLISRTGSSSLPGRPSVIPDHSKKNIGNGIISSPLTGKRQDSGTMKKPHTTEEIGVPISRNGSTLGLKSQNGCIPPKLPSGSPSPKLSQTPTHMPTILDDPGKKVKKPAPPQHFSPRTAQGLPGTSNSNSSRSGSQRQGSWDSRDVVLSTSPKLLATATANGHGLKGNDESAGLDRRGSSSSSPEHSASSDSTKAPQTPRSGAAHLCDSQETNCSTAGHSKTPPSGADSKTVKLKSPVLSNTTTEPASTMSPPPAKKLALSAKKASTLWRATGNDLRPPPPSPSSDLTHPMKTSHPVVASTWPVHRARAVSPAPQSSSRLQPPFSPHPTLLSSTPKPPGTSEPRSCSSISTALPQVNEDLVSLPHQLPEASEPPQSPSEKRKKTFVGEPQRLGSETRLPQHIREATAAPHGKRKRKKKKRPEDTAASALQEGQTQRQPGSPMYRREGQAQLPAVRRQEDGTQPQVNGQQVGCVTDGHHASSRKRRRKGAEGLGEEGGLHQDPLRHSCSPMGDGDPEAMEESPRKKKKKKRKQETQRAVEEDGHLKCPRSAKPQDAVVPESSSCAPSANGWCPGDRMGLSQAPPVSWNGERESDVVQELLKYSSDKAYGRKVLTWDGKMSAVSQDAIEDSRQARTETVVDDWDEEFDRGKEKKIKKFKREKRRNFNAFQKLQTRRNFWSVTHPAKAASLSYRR
Outline: as §1

[3] = target: T2, USP38 (UniProt Q8NB14)
T2 sequence (whole entry): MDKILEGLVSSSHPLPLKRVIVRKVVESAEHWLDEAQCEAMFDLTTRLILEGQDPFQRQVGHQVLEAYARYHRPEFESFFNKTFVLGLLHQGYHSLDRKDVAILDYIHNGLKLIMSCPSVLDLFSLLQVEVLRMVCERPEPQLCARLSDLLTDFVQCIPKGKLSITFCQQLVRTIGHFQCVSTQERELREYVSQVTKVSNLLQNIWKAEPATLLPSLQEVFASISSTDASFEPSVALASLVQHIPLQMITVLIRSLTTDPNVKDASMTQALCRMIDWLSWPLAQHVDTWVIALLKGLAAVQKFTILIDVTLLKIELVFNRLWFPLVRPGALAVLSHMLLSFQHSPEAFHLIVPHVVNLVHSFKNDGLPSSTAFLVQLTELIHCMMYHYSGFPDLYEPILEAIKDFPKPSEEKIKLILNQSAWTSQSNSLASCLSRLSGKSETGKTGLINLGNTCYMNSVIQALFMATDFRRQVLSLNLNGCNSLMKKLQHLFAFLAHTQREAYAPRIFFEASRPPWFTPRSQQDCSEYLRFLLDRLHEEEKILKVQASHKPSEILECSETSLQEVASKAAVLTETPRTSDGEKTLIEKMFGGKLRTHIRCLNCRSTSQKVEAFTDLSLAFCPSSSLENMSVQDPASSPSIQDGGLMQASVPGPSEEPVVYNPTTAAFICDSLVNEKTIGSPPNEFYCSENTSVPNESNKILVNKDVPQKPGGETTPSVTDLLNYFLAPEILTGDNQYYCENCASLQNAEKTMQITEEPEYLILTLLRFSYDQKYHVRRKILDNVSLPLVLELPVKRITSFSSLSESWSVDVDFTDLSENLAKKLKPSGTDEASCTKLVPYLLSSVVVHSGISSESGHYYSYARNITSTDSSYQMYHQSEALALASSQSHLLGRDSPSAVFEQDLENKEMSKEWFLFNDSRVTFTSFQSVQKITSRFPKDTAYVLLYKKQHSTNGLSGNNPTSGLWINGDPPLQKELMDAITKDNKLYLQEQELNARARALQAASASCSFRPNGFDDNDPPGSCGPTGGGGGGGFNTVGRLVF
Outline: as §1

[4] = target: T3, USP39 (UniProt Q53GS9)
T3 sequence (whole entry): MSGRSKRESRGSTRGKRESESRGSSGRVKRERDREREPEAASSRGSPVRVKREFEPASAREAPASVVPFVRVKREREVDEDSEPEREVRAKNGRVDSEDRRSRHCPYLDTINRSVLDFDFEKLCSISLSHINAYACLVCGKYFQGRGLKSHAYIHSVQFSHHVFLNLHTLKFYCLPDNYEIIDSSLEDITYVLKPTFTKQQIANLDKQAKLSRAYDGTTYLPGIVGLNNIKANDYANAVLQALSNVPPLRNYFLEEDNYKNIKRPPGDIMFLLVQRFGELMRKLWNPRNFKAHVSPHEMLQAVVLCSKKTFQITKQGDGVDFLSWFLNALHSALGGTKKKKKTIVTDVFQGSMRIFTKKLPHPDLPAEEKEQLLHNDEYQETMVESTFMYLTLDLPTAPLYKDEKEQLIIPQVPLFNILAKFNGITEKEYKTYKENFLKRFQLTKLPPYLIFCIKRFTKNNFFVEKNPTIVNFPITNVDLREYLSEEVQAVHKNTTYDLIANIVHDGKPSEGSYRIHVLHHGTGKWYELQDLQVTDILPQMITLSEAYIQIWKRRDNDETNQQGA
Outline: as §1

[5] = target: T4, USP4 (UniProt Q13107)
T4 sequence (whole entry): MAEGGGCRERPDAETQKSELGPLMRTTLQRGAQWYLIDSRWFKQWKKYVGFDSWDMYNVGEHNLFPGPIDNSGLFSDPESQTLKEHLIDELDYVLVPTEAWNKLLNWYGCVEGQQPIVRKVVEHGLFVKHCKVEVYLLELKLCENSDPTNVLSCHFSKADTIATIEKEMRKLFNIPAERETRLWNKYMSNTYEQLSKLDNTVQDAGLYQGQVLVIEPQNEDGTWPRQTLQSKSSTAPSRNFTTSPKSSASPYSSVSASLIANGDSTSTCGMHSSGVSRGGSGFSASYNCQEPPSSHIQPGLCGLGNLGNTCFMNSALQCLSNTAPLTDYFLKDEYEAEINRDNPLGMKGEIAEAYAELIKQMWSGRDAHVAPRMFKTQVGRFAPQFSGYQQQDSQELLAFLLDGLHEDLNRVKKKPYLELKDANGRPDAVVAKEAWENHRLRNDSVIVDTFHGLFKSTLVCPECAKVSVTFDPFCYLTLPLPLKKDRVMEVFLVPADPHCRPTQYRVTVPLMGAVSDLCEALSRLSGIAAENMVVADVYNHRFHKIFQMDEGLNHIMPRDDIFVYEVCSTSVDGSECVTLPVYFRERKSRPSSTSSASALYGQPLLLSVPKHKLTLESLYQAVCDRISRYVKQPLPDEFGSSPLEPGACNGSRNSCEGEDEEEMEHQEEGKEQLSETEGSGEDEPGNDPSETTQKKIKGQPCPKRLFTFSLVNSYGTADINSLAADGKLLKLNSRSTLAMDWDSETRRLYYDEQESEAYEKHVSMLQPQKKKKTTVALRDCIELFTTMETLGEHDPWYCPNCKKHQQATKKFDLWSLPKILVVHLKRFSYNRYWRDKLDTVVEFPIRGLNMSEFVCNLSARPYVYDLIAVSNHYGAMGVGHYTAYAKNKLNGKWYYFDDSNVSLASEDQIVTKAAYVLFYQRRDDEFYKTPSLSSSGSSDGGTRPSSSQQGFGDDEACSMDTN
Outline: as §1

Measured: log2 ratio of Biotin-Ahx-Ub-VS probe labelling

USP34, sequence (Q70CQ2 whole entry, the tested form may be a part): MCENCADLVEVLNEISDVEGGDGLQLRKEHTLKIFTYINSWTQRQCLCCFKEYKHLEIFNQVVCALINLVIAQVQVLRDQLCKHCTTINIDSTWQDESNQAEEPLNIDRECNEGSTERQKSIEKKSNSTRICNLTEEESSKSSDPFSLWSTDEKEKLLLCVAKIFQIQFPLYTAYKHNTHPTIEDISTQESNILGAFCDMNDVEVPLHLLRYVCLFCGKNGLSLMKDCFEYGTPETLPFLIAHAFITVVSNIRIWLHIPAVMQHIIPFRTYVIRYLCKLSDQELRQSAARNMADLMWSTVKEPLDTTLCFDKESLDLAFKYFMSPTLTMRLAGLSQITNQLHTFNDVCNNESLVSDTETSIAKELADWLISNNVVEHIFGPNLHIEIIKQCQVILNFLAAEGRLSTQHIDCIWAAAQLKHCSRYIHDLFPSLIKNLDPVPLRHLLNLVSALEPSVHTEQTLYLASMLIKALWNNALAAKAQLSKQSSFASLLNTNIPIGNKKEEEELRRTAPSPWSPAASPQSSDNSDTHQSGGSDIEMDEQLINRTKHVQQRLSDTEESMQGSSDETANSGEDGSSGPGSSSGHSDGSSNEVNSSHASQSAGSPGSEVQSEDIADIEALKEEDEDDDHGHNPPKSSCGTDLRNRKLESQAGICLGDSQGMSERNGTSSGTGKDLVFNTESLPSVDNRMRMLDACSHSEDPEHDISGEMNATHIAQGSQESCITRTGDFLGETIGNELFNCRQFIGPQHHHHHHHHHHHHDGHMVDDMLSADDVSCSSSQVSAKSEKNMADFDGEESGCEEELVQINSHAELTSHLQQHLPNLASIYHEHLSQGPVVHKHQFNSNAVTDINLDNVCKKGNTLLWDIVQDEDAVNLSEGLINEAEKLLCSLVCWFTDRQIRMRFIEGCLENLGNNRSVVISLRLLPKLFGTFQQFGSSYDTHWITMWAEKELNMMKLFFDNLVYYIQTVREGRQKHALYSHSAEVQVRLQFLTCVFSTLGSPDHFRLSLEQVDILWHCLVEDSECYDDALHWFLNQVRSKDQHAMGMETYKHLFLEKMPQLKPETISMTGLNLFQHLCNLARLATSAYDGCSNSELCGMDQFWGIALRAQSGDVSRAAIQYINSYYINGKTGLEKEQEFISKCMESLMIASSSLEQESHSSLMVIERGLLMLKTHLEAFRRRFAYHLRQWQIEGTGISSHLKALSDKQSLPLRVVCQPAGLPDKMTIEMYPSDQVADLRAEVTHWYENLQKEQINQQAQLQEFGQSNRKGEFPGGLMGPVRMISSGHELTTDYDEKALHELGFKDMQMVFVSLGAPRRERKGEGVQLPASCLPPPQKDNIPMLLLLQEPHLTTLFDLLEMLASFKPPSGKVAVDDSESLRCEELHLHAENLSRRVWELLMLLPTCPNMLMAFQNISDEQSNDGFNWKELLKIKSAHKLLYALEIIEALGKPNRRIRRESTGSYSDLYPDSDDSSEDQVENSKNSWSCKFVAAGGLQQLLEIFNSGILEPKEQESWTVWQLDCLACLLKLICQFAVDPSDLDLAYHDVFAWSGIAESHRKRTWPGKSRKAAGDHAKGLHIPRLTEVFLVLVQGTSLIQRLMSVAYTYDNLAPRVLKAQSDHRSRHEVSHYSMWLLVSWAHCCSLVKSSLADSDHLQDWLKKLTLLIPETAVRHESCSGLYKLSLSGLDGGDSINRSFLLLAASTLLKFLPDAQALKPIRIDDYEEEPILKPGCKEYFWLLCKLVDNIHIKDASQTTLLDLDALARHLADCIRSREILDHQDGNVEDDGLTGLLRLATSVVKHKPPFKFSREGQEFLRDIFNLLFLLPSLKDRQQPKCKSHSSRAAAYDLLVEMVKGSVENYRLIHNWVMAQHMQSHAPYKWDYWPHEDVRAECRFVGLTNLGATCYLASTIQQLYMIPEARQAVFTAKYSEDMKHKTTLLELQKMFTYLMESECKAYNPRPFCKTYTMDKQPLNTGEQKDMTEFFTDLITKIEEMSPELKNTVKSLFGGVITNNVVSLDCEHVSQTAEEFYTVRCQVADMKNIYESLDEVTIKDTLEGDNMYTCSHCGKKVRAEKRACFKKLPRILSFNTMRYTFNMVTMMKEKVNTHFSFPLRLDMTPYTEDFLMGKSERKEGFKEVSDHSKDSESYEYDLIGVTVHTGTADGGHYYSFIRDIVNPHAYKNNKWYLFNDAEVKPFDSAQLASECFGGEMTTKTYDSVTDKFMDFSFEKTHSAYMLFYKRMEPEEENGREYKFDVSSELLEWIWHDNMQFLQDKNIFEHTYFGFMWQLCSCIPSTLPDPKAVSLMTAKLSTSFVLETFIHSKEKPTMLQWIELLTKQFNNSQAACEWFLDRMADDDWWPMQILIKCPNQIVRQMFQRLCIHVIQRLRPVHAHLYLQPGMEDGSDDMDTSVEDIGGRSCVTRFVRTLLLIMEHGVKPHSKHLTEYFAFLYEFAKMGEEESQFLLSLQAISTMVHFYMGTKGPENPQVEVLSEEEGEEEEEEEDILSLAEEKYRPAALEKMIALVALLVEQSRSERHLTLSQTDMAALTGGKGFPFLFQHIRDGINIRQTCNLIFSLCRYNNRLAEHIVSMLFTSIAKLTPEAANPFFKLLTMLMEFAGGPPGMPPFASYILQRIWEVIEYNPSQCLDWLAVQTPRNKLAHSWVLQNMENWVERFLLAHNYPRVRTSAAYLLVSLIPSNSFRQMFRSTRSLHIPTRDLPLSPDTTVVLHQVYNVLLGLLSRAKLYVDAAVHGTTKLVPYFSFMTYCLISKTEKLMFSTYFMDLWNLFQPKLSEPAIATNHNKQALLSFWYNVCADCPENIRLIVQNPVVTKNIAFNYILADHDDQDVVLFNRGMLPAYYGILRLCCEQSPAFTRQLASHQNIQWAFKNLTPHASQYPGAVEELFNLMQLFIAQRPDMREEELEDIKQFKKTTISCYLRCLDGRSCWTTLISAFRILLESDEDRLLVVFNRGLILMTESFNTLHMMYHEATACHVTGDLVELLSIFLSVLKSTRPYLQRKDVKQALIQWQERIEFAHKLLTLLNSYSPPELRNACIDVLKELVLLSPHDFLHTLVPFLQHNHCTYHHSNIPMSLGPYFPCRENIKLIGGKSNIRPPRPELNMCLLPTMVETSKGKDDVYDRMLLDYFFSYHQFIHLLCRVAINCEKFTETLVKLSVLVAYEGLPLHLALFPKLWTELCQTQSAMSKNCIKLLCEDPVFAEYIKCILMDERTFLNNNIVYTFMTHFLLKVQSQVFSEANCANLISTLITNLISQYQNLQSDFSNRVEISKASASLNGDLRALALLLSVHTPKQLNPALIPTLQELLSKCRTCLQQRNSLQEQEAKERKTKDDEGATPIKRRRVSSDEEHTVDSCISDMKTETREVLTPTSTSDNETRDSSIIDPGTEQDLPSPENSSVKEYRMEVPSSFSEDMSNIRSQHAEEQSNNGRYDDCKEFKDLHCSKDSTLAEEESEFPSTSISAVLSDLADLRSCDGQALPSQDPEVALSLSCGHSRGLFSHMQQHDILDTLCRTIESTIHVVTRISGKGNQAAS

Cc1ccn2cc(CNC(=O)CCl)nc2c1.Cl
inactive: [1] -0.192 | [2] -0.029 | [3] -0.0421 | [4] 0.0111 | [5] 0.0609
